Measured values from PubChem BioAssay (NCATS).
Results filed as inconclusive are left out. Calls of active or inactive are those of the source. Calls come from the whole dose curve; as a rule, active = well fitted inhibition curve with a large enough effect; inconclusive = small, poorly fitted or top-dose-only effect; inactive = flat fitted curve, though single readings scatter.

What was measured:
Test in all cases: qHTS profiling for inhibitors of Plasmodium falciparum proliferation (AID 504749); note: nearly all actives have a fitted effect of over 60% in size
[1] = tested on: AS120; conditions: P. falciparum in erythrocytes, SYBR Green DNA, 72 h; series mostly up to 28.7 µM
Procedure, shortened: (§1)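 P. falciparum-infected erythrocytes (0.3% parasitemia, 2.5% hematocrit final) were exposed to compounds for 72 h at 37 C in 5% CO2, then lysed with SYBR Green buffer overnight at room temperature; parasite DNA fluorescence was normalized to artemisinin and DMSO controls.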

[2] = tested on: ATS189; conditions: P. falciparum in erythrocytes, SYBR Green DNA, 72 h; series mostly up to 28.7 µM
Procedure, shortened: as §1

[3] = tested on: CP185; conditions: P. falciparum in erythrocytes, SYBR Green DNA, 72 h; series mostly up to 28.7 µM
Procedure, shortened: as §1

[4] = tested on: CP192; conditions: P. falciparum in erythrocytes, SYBR Green DNA, 72 h; series mostly up to 28.7 µM
Procedure, shortened: as §1

[5] = tested on: CP194; conditions: P. falciparum in erythrocytes, SYBR Green DNA, 72 h; series mostly up to 28.7 µM
Procedure, shortened: as §1

[6] = tested on: CP201; conditions: P. falciparum in erythrocytes, SYBR Green DNA, 72 h; series mostly up to 28.7 µM
Procedure, shortened: as §1

[7] = tested on: CP237; conditions: P. falciparum in erythrocytes, SYBR Green DNA, 72 h; series mostly up to 28.7 µM
Procedure, shortened: as §1

[8] = tested on: CP238; conditions: P. falciparum in erythrocytes, SYBR Green DNA, 72 h; series mostly up to 28.7 µM
Procedure, shortened: as §1

[9] = tested on: CP265; conditions: P. falciparum in erythrocytes, SYBR Green DNA, 72 h; series mostly up to 12.8 µM
Procedure, shortened: as §1

[10] = tested on: CP266; conditions: P. falciparum in erythrocytes, SYBR Green DNA, 72 h; series mostly up to 12.8 µM
Procedure, shortened: as §1

[11] = tested on: CP286; conditions: P. falciparum in erythrocytes, SYBR Green DNA, 72 h; series mostly up to 28.7 µM
Procedure, shortened: as §1

[12] = tested on: CP305; conditions: P. falciparum in erythrocytes, SYBR Green DNA, 72 h; series mostly up to 28.7 µM
Procedure, shortened: as §1

[13] = tested on: DFO2036; conditions: P. falciparum in erythrocytes, SYBR Green DNA, 72 h; series mostly up to 28.7 µM
Procedure, shortened: as §1

[14] = tested on: DIV30; conditions: P. falciparum in erythrocytes, SYBR Green DNA, 72 h; series mostly up to 28.7 µM
Procedure, shortened: as §1

[15] = tested on: GB4; conditions: P. falciparum in erythrocytes, SYBR Green DNA, 72 h; series mostly up to 28.7 µM
Procedure, shortened: as §1

[16] = tested on: HB3; conditions: P. falciparum in erythrocytes, SYBR Green DNA, 72 h; series mostly up to 28.7 µM
Procedure, shortened: as §1

[17] = tested on: P94_40; conditions: P. falciparum in erythrocytes, SYBR Green DNA, 72 h; series mostly up to 28.7 µM
Procedure, shortened: as §1

[18] = tested on: PC26; conditions: P. falciparum in erythrocytes, SYBR Green DNA, 72 h; series mostly up to 28.7 µM
Procedure, shortened: as §1

[19] = tested on: TAB109; conditions: P. falciparum in erythrocytes, SYBR Green DNA, 72 h; series mostly up to 12.8 µM
Procedure, shortened: as §1

[20] = tested on: TAB113; conditions: P. falciparum in erythrocytes, SYBR Green DNA, 72 h; series mostly up to 28.7 µM
Procedure, shortened: as §1

Measured: Potency

Oc1ccc2c3c1O[C@H]1[C@@H](O)CC[C@@]4(O)C(C2)N(CC2CCC2)CCC314 (stereo not given in full)
inactive: all assays above

CCCC[N+]1(C)C2CC(OC(=O)C(CO)c3ccccc3)CC1C1OC12 (stereo not given)
inactive: all assays above

CC(C)(O)C1C2OC(=O)C1[C@]1(O)C[C@H]3O[C@]34C(=O)O[C@H]2[C@]14C (stereo not given in full) (tested in a mixture with another compound)
inactive: all assays above
